Reference: PMC7862700, “An all-to-all approach to the identification of sequence-specific readers for epigenetic DNA modifications on cytosine”

Tests used:
Assay in all cases: DAPPL (digital affinity profiling via proximity ligation, sequencing); 10 mM Tris-HCl pH 7.5, 50 mM NaCl, 1 mM DTT, 4% glycerol, room temperature, 30 min; GST-TFs on glutathione beads, 16-mer random dsDNA library, 0.1% formaldehyde crosslink after washing; high values mean tight binding
Conditions in all cases: protein: recombinant; tags: N-terminal GST; dsDNA, one strand shown
FLI1 = target: T1, FLI1 (Homo sapiens, UniProt Q01543 1-452)
T1 sequence: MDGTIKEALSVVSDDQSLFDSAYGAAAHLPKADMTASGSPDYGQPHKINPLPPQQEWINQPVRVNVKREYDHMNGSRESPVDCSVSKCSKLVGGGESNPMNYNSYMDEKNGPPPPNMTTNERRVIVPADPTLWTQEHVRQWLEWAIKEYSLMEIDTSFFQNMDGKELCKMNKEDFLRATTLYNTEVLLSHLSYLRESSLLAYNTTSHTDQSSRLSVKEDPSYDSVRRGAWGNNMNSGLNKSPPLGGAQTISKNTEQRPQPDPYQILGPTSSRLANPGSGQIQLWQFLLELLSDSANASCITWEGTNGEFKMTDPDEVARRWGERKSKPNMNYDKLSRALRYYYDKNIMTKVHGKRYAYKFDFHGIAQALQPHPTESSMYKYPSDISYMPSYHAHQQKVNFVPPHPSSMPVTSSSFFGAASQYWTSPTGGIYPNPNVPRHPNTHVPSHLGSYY
Method in brief: (§1)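 The binding signal reported is, for every hexamer, its read frequency for a factor over its read frequency for the tag-only sample. Reads came from pools of yeast-expressed, GST-fused human transcription factors on glutathione beads, barcoded with DNA and mixed with that sample, which were incubated with 200 nmole of a random double-stranded 16-mer DNA library in Tris/NaCl/DTT/glycerol buffer at room temperature for 30 min. After washing, the pools were crosslinked with 0.1% formaldehyde, proximity-ligated with BsaI/T4 ligase for 1 h at 37 °C, PCR-amplified and sequenced on an Illumina NextSeq500.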

ELK1 = target: T2, ELK1 (Homo sapiens, UniProt P19419 1-428)
T2 sequence: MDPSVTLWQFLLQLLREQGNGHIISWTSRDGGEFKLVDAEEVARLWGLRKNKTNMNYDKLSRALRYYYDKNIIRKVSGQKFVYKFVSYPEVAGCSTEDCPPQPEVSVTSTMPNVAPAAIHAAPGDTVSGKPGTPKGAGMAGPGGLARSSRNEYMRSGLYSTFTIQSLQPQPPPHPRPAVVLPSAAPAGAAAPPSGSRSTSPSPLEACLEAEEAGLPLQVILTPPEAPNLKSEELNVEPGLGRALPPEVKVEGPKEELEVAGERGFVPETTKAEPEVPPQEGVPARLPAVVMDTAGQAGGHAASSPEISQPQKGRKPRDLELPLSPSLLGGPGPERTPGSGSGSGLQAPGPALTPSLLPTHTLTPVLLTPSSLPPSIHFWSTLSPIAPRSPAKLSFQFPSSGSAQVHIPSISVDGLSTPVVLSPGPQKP
Method in brief: as §1

GABPA = target: T3, GABPA (Homo sapiens, UniProt Q06546 1-454)
T3 sequence: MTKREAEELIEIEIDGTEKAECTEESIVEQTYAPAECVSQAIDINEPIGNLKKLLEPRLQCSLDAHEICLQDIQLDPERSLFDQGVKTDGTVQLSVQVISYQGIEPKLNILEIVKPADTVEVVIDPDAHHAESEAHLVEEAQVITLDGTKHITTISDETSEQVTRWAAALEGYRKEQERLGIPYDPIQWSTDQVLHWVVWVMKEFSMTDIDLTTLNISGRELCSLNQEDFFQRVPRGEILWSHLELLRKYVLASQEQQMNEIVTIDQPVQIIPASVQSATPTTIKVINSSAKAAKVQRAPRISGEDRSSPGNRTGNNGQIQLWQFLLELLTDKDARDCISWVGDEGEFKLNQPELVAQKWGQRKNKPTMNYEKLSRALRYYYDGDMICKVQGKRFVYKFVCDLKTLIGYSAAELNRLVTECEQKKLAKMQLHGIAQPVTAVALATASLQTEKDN
Method in brief: as §1

ERG = target: T4, ERG (Homo sapiens, UniProt P11308 1-479)
T4 sequence: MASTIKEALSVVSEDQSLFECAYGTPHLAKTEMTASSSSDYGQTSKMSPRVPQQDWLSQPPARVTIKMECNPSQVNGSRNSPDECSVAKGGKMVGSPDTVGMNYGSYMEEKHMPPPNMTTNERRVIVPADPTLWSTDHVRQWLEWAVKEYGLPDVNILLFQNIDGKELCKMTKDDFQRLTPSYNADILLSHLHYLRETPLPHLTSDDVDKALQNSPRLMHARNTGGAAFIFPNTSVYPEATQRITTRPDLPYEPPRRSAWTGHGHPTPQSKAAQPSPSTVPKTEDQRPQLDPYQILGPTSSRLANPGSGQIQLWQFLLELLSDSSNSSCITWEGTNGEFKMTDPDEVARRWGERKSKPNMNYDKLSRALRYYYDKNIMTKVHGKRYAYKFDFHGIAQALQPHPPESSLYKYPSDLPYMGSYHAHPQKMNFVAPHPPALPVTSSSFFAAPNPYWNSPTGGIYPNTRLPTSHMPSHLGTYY
Method in brief: as §1

ELF1 = ELF1 (Homo sapiens, UniProt P32519 1-619)
Chain of ELF1 (P32519 whole entry): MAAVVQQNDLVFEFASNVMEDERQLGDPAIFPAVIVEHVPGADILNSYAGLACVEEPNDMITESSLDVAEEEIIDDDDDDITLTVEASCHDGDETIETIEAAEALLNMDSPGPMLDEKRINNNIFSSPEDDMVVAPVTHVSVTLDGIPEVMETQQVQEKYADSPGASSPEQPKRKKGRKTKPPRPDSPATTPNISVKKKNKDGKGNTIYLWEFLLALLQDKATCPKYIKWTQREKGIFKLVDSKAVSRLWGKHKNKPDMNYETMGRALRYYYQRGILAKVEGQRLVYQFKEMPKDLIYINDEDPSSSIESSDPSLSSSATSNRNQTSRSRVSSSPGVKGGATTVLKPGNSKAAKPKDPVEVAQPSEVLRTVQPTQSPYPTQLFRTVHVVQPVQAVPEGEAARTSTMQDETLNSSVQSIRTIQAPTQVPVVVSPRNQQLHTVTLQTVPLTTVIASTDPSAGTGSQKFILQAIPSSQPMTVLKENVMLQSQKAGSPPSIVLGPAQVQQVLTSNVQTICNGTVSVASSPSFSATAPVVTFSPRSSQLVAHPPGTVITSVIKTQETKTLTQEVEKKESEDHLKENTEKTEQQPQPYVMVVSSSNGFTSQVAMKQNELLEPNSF
Method in brief: as §1

EHF = target: T5, EHF (Homo sapiens, UniProt Q9NZC4 1-300)
T5 sequence: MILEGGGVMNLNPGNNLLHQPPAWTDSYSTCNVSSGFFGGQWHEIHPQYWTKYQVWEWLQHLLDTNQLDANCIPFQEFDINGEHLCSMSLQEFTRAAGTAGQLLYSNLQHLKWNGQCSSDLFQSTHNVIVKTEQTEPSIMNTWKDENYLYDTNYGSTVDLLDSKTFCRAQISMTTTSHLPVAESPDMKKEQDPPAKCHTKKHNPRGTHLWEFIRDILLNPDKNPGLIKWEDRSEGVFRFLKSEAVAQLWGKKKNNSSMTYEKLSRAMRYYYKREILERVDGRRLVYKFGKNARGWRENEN
Method in brief: as §1

SPI1 = SPI1 (Homo sapiens, UniProt P17947 1-270)
Method in brief: as §1

SPIB = SPIB (Homo sapiens, UniProt Q01892 1-262)
Chain of SPIB (Q01892 whole entry): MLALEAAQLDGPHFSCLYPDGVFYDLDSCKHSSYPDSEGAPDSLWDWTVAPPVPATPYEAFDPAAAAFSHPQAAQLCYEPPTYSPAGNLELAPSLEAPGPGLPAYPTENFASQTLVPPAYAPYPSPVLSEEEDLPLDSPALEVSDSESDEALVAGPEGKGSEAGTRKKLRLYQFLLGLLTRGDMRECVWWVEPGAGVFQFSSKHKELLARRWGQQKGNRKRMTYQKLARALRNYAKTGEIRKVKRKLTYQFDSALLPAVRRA
Method in brief: as §1

ELK3 = target: T6, ELK3 (Homo sapiens, UniProt P41970 1-407)
T6 sequence: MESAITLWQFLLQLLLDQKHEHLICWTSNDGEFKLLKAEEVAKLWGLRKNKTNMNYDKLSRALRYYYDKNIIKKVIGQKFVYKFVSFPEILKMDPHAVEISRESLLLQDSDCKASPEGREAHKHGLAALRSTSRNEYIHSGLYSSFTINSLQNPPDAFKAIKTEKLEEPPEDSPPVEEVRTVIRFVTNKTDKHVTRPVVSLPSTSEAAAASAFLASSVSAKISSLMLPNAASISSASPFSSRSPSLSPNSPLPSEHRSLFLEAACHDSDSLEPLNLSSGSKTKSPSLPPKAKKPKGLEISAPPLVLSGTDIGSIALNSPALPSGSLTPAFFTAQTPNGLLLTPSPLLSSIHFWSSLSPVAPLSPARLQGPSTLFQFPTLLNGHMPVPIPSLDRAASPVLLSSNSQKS
Method in brief: as §1

| Sequence | binding signal (FLI1) | binding signal (ELK1) | binding signal (GABPA) | binding signal (ERG) | binding signal (ELF1) | binding signal (EHF) | binding signal (SPI1) | binding signal (SPIB) | binding signal (ELK3) |
| --- | --- | --- | --- | --- | --- | --- | --- | --- | --- |
| AAATTA | 1.27 fold enrichment (6-mer frequency, TF over GST control) | 1.18 fold enrichment (6-mer frequency, TF over GST control) | 1.29 fold enrichment (6-mer frequency, TF over GST control) | 1.28 fold enrichment (6-mer frequency, TF over GST control) | 1.29 fold enrichment (6-mer frequency, TF over GST control) | 1.19 fold enrichment (6-mer frequency, TF over GST control) | 1.22 fold enrichment (6-mer frequency, TF over GST control) | 1.26 fold enrichment (6-mer frequency, TF over GST control) | 1.29 fold enrichment (6-mer frequency, TF over GST control) |
| TCCCCG | 1.15 fold enrichment (6-mer frequency, TF over GST control) | 1.22 fold enrichment (6-mer frequency, TF over GST control) | 1.32 fold enrichment (6-mer frequency, TF over GST control) | 1.2 fold enrichment (6-mer frequency, TF over GST control) | 1.23 fold enrichment (6-mer frequency, TF over GST control) | 1.35 fold enrichment (6-mer frequency, TF over GST control) | 1.18 fold enrichment (6-mer frequency, TF over GST control) | 1.13 fold enrichment (6-mer frequency, TF over GST control) | 1.13 fold enrichment (6-mer frequency, TF over GST control) |
| GTTCGA | 1.13 fold enrichment (6-mer frequency, TF over GST control) | 1.12 fold enrichment (6-mer frequency, TF over GST control) | 1.17 fold enrichment (6-mer frequency, TF over GST control) | 1.07 fold enrichment (6-mer frequency, TF over GST control) | 1.08 fold enrichment (6-mer frequency, TF over GST control) | 1.14 fold enrichment (6-mer frequency, TF over GST control) | 1.04 fold enrichment (6-mer frequency, TF over GST control) | 1.05 fold enrichment (6-mer frequency, TF over GST control) | 1.15 fold enrichment (6-mer frequency, TF over GST control) |
| TGTTCA | 1.11 fold enrichment (6-mer frequency, TF over GST control) | 1.31 fold enrichment (6-mer frequency, TF over GST control) | 1.21 fold enrichment (6-mer frequency, TF over GST control) | 1.19 fold enrichment (6-mer frequency, TF over GST control) | 1.18 fold enrichment (6-mer frequency, TF over GST control) | 1.23 fold enrichment (6-mer frequency, TF over GST control) | 1.3 fold enrichment (6-mer frequency, TF over GST control) | 1.17 fold enrichment (6-mer frequency, TF over GST control) | 1.37 fold enrichment (6-mer frequency, TF over GST control) |
| AGCAGC | 1.08 fold enrichment (6-mer frequency, TF over GST control) | 1.06 fold enrichment (6-mer frequency, TF over GST control) | 1.11 fold enrichment (6-mer frequency, TF over GST control) | 1.11 fold enrichment (6-mer frequency, TF over GST control) | 1.19 fold enrichment (6-mer frequency, TF over GST control) | 1.1 fold enrichment (6-mer frequency, TF over GST control) | 1.05 fold enrichment (6-mer frequency, TF over GST control) | 1.11 fold enrichment (6-mer frequency, TF over GST control) | 1.16 fold enrichment (6-mer frequency, TF over GST control) |
| AGTACT | 1.22 fold enrichment (6-mer frequency, TF over GST control) | 1.41 fold enrichment (6-mer frequency, TF over GST control) | 1.19 fold enrichment (6-mer frequency, TF over GST control) | 1.25 fold enrichment (6-mer frequency, TF over GST control) | 1.22 fold enrichment (6-mer frequency, TF over GST control) | 1.27 fold enrichment (6-mer frequency, TF over GST control) | 1.25 fold enrichment (6-mer frequency, TF over GST control) | 1.13 fold enrichment (6-mer frequency, TF over GST control) | 1.44 fold enrichment (6-mer frequency, TF over GST control) |
| GAAGCG | 1.37 fold enrichment (6-mer frequency, TF over GST control) | 1.24 fold enrichment (6-mer frequency, TF over GST control) | 1.27 fold enrichment (6-mer frequency, TF over GST control) | 1.42 fold enrichment (6-mer frequency, TF over GST control) | 1.29 fold enrichment (6-mer frequency, TF over GST control) | 1.53 fold enrichment (6-mer frequency, TF over GST control) | 1.43 fold enrichment (6-mer frequency, TF over GST control) | 1.28 fold enrichment (6-mer frequency, TF over GST control) | 1.49 fold enrichment (6-mer frequency, TF over GST control) |
